Assay [1] is described as follows: BSK_4H_Eotaxin3: BioMAP Diversity Plus: 4H Assay for Eotaxin 3 Biomarker Activity (AID 2283000).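 On outcome: CCL26 protein level quantified by ELISA in parallel with SRB cytotoxicity check.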 The settings on record: primary human endothelial cells (HUVEC); actives raise or lower the signal. An outline of the steps:
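Eotaxin-3 (CCL26) levels were measured by ELISA in HUVEC primary cultures 24 h post-dosing. Gain or loss of signal was fitted in both directions, with DMSO serving as baseline and negative control.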

For assay [2], the target named is human Peroxisome Proliferator-activated Receptor alpha (PPARa), PPARA (gene 5465) (UniProt Q07869). In words: ATG_PPARa_TRANS: Attagene TRANS-FACTORIAL HepG2 Assay for human Peroxisome Proliferator-activated Receptor alpha (PPARa) (AID 2283001; active means hit-call score of the fitted dose curve at least 0.9, where 1 is the maximum;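 on AC50: potency for gain of reporter signal over DMSO so agonist or activator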). An outline of the steps: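 Reporter transcripts quantified by RT-PCR plus capillary electrophoresis after 24 h treatment, fitted upward relative to DMSO. Cells: human HepG2 transiently carrying multiple GAL4-UAS reporter units driven by NR-Gal4 chimeras.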

Read-out in assay [3]: Intercellular Adhesion Molecule 1 (ICAM1), ICAM1 (gene 3383)
In words: BSK_3C_ICAM1: BioMAP Diversity Plus: 3C Assay for Intercellular Adhesion Molecule 1 (ICAM1) Biomarker Activity (AID 2283003). The settings on record: primary human endothelial cells (HUVEC); actives raise or lower the signal. An outline of the steps: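 ELISA readout of ICAM1 in human umbilical vein endothelial cells in the 3C system, taken 24 h post-dose. Gain or loss of signal versus DMSO was fitted in both directions, with SRB total-protein staining run in parallel.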

Assay [4] can be described thus: BSK_3C_Proliferation: Cell Proliferation Assessment in the BioMAP Diversity Plus: 3C Assay (AID 2283006).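 On AC50: potency may reflect either rise or fall in cell number versus DMSO.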 The settings on record: primary human endothelial cells (HUVEC). An outline of the steps: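 Proliferation as total protein: sulforhodamine B (0.1%) stain of TCA-fixed subconfluent human umbilical vein endothelial cells, absorbance 560 nm, 48 h after dosing. Activity fitted in both directions against DMSO baseline.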

The target in assay [5] is Peroxisome proliferator-activated receptor gamma (Homo sapiens) (UniProt P37231). The assay can be described thus: ATG_PPARg_TRANS: Attagene TRANS-FACTORIAL HepG2 Assay for human Peroxisome Proliferator-activated Receptor-gamma (PPARg) (AID 2283007; active means hit-call score of the fitted dose curve at least 0.9, where 1 is the maximum). An outline of the steps:
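After 24 h of chemical exposure, transfected HepG2 cells carrying PPARγ-Gal4 chimera reporter constructs are lysed for RNA. Reporter transcripts are measured by RT-PCR and capillary electrophoresis with fluorescent labelling, and gain of signal is fitted versus DMSO.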

Assay [6] deals with Nuclear receptor subfamily 1 group I member 2 (Homo sapiens) (UniProt O75469). In words: ATG_PXR_TRANS: Attagene TRANS-FACTORIAL HepG2 Assay for human Pregnane X Receptor (PXR) (AID 2283008; active means hit-call score of the fitted dose curve at least 0.9, where 1 is the maximum). An outline of the steps: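 Trans-factorial format: exogenous NR-Gal4 fusion activity, not endogenous factor, in transfected human HepG2 liver cells. After 24 h dosing, RNA isolated, reverse-transcribed, amplified and resolved by capillary electrophoresis; induction scored versus DMSO.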

Assay [7] has as its target human RAR-related Orphan Receptor beta (RORb), RORB (gene 6096) (UniProt Q92753). In words: ATG_RORb_TRANS: Attagene TRANS-FACTORIAL HepG2 Assay for human RAR-related Orphan Receptor beta (RORb) (AID 2283010; active means hit-call score of the fitted dose curve at least 0.9, where 1 is the maximum). An outline of the steps: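 Read-out is reporter mRNA induction, quantified by RT-PCR with fluorescent capillary electrophoresis, 24 h post-dose in transiently transfected HepG2 expressing exogenous NR-Gal4 chimera. Activity fitted upward versus DMSO.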

Assay [8] has as its target Retinoic acid receptor RXR-alpha (Homo sapiens) (UniProt P19793). The assay can be described thus: ATG_RXRa_TRANS: Attagene TRANS-FACTORIAL HepG2 Assay for human Retinoid X Receptor alpha (RXRa) (AID 2283012; active means hit-call score of the fitted dose curve at least 0.9, where 1 is the maximum). An outline of the steps: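 TRANS format reporting activity of exogenous RXRa-Gal4 chimera in transiently transfected HepG2, 24 h exposure. Reporter transcripts quantified by RT-PCR with capillary electrophoresis, with gain of signal scored relative to DMSO.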

The target in assay [9] is human Thyroid Receptor alpha (THRa1), THRA (gene 7067) (UniProt P10827). In words: ATG_THRa1_TRANS: Attagene TRANS-FACTORIAL HepG2 Assay for human Thyroid Receptor alpha (THRa1) (AID 2283014; active means hit-call score of the fitted dose curve at least 0.9, where 1 is the maximum). An outline of the steps:
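HepG2 cells transiently transfected with chimeric NR-Gal4 and GAL4-UAS reporter units, dosed 24 h. Reporter mRNA quantified by RT-PCR, fluorescent labeling, HpaI digestion and capillary electrophoresis; gain-of-signal fit versus DMSO.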

Read-out in assay [10]: E-selectin (Homo sapiens) (UniProt P16581)
In words: BSK_3C_Eselectin: BioMAP Diversity Plus: 3C Assay for Eselectin Biomarker Activity (AID 2283015).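 On outcome: cell surface E-selectin protein quantified by ELISA 24 h after dosing.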 Conditions: primary human endothelial cells (HUVEC); actives raise or lower the signal. An outline of the steps: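 Primary human umbilical vein endothelial cells (3C system), read 24 h after compound addition; E-selectin measured by ELISA. Bidirectional curve fitting against DMSO baseline; cytotoxicity by parallel SRB total-protein staining.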

Read-out in assay [11]: Interleukin-1 alpha (IL1a), IL1A (gene 3552)
In words: BSK_BE3C_IL1a: BioMAP Diversity Plus: BE3C Assay for Interleukin-1 alpha (IL1a) Biomarker Activity (AID 2283016). The settings on record: primary human bronchial epithelial cells; actives raise or lower the signal. An outline of the steps: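 IL-1a measured by ELISA after 24 h treatment of human primary bronchial epithelial cells, with gain or loss of signal fitted versus DMSO. Parallel cultures stained with SRB gauge overt cytotoxicity.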

Read-out in assay [12]: Monocyte Chemoattractant Protein-1 (MCP1), CCL2 (gene 6347)
The assay can be described thus: BSK_4H_MCP1: BioMAP Diversity Plus: 4H Assay for Monocyte Chemoattractant Protein-1 (MCP1) Biomarker Activity (AID 2283018). Conditions: primary human endothelial cells (HUVEC); actives raise or lower the signal. An outline of the steps: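 ELISA of MCP-1 (CCL2) 24 h after chemical dosing of HUVEC in the BioMAP 4H system. Gain or loss versus DMSO fitted; parallel SRB staining (560 nm) tracked overt cytotoxicity.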

Read-out in assay [13]: Human Leukocyte Antigen - DR isotype (HLADR), HLA-DRA (gene 3122)
In words: BSK_3C_HLADR: BioMAP Diversity Plus: 3C Assay for Human Leukocyte Antigen - DR isotype (HLADR) Biomarker Activity (AID 2283019).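 On outcome: ELISA of cell-surface HLA-DR on HUVEC 24 h after dosing.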 The settings on record: primary human endothelial cells (HUVEC); actives raise or lower the signal. An outline of the steps:
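HUVEC monoculture, HLA-DR measured by ELISA 24 h after chemical dosing. Fitted bidirectionally against DMSO baseline; parallel SRB staining assessed cytotoxicity, with 3C proliferation read by SRB at 48 h.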

Assay [14] concerns the target human Peroxisome Proliferator-activated Receptor delta (PPARd), PPARD (gene 5467) (UniProt Q03181). The assay can be described thus: ATG_PPARd_TRANS: Attagene TRANS-FACTORIAL HepG2 Assay for human Peroxisome Proliferator-activated Receptor delta (PPARd) (AID 2283002; active means hit-call score of the fitted dose curve at least 0.9, where 1 is the maximum). An outline of the steps: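 Read-out is induced reporter mRNA, quantified by RT-PCR with fluorescent labelling and capillary electrophoresis after 24 h dosing. Cells are HepG2 transiently carrying multiple GAL4-UAS reporter units driven by exogenous NR-GAL4 chimeras; DMSO serves as baseline.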

The target in assay [15] is human RAR-related Orphan Receptor gamma (RORg), RORC (gene 6097) (UniProt P51449). In words: ATG_RORg_TRANS: Attagene TRANS-FACTORIAL HepG2 Assay for human RAR-related Orphan Receptor gamma (RORg) (AID 2283011; active means hit-call score of the fitted dose curve at least 0.9, where 1 is the maximum). An outline of the steps: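 HepG2 cells transiently transfected with GAL4-UAS reporter units and chimeric RORg-Gal4 construct; after 24 h chemical exposure, reporter mRNA measured by RT-PCR with fluorescent capillary electrophoresis, gain of signal fitted against DMSO.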

In assay [16] the target is human Retinoid X Receptor beta (RXRb), RXRB (gene 6257) (UniProt P28702). The assay can be described thus: ATG_RXRb_TRANS: Attagene TRANS-FACTORIAL HepG2 Assay for human Retinoid X Receptor beta (RXRb) (AID 2283013; active means hit-call score of the fitted dose curve at least 0.9, where 1 is the maximum). An outline of the steps: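 Readout is reporter transcript induction after 24 h dosing. It is measured by RT-PCR of total RNA followed by fluorescent capillary electrophoresis. HepG2 liver cells carry transfected multiple reporter units driven by an exogenous RXRb-Gal4 fusion; activity is relative to DMSO.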

Read-out in assay [17]: Monocyte Chemoattractant Protein-1 (MCP1), CCL2 (gene 6347)
In words: BSK_3C_MCP1: BioMAP Diversity Plus: 3C Assay for Monocyte Chemoattractant Protein-1 (MCP1) Biomarker Activity (AID 2283017). The settings on record: primary human endothelial cells (HUVEC); actives raise or lower the signal. An outline of the steps:
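Human umbilical vein endothelial cells (3C system) exposed to chemicals for 24 h; MCP-1 quantified by ELISA against the DMSO baseline with bidirectional fitting, and parallel SRB staining used to assess cytotoxicity.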

Assay [18] deals with Retinoic acid receptor alpha (Homo sapiens) (UniProt P10276). In words: ATG_RARa_TRANS: Attagene TRANS-FACTORIAL HepG2 Assay for human Retinoic Acid Receptor alpha (RARa) (AID 2283005; active means hit-call score of the fitted dose curve at least 0.9, where 1 is the maximum). An outline of the steps: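 Reporter transcripts, measured by RT-PCR with fluorescent labeling and capillary electrophoresis after 24 h dosing, reflect activity of an exogenous human RARa–GAL4 fusion in transiently transfected HepG2. Fitted for increase relative to DMSO.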

In assay [19] the target is human Retinoic Acid Receptor gamma (RARg), RARG (gene 5916) (UniProt P13631). The assay can be described thus: ATG_RARg_TRANS: Attagene TRANS-FACTORIAL HepG2 Assay for human Retinoic Acid Receptor gamma (RARg) (AID 2283009; active means hit-call score of the fitted dose curve at least 0.9, where 1 is the maximum). An outline of the steps:
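Transactivation of exogenous RARg-Gal4 fusion measured as reporter transcript induction after 24 h in transfected HepG2 cells. RNA reverse-transcribed, amplified, fluorescently labeled and resolved by capillary electrophoresis; increase relative to DMSO.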

The target of assay [20] is human Retinoic Acid Receptor beta (RARb), RARB (gene 5915) (UniProt P10826). In words: ATG_RARb_TRANS: Attagene TRANS-FACTORIAL HepG2 Assay for human Retinoic Acid Receptor beta (AID 2283004; active means hit-call score of the fitted dose curve at least 0.9, where 1 is the maximum). An outline of the steps: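 HepG2 cells were transiently transfected with GAL4-UAS reporter units that report activity of exogenous chimeric NR-Gal4 proteins, then exposed to compound for 24 h. Reporter mRNA was quantified by RT-PCR with capillary electrophoresis fluorescence, as gain of signal over DMSO.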

Results filed as inconclusive are left out. The source made the active and inactive calls. How the source made its calls, unless noted: active means hit-call score of the fitted dose curve at least 0.9, where 1 is the maximum; inactive means score below 0.9.

Experimental findings from PubChem BioAssay (EPA / NIEHS) are described below.

By AC50 is commonly meant the concentration giving half of the maximal activity seen.

Chain of Peroxisome proliferator-activated receptor gamma (Homo sapiens) (P37231 whole entry, looked up, the tested form may be a part): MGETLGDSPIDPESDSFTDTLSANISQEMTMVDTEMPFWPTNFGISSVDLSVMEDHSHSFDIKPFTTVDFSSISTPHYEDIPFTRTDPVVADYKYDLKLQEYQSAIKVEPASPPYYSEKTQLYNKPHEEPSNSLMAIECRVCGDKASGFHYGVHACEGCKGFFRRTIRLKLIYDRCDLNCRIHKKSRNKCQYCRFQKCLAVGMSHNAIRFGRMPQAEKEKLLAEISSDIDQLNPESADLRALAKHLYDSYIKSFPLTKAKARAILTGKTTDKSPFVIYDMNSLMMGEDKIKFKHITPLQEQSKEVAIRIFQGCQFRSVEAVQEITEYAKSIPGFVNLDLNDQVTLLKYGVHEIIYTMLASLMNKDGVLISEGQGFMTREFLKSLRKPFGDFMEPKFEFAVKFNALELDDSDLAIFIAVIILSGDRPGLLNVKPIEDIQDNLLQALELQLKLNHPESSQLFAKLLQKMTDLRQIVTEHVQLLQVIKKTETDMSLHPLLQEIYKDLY
Chain of human RAR-related Orphan Receptor gamma (RORg), RORC (gene 6097) (P51449 whole entry, looked up, the tested form may be a part): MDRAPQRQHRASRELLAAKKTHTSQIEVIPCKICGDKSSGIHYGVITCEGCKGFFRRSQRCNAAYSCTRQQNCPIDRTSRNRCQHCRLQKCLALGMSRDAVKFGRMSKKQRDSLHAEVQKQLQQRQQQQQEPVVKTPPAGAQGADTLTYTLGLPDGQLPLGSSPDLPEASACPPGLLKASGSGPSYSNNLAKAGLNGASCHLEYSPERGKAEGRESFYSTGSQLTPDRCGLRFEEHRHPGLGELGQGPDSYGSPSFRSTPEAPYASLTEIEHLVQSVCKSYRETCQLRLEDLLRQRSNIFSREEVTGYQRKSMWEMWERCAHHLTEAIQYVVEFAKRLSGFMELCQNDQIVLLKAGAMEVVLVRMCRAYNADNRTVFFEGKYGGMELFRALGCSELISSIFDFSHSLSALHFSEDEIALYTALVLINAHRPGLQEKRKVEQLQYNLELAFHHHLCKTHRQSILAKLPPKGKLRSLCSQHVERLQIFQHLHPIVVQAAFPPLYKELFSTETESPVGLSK
Chain of Retinoic acid receptor RXR-alpha (Homo sapiens) (P19793 whole entry, looked up, the tested form may be a part): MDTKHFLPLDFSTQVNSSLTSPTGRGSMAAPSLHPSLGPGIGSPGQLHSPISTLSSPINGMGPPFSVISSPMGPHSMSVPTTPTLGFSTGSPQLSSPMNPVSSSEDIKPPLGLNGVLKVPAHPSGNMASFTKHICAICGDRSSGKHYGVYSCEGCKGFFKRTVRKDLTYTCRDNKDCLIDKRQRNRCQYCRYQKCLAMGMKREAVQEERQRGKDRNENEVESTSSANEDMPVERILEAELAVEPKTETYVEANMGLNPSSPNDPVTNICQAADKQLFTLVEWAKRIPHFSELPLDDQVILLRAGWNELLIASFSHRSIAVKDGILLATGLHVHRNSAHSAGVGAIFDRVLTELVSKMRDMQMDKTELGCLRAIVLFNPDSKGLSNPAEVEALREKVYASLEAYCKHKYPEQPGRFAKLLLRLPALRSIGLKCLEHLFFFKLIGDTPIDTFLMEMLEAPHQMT
Chain of human Thyroid Receptor alpha (THRa1), THRA (gene 7067) (P10827 whole entry, looked up, the tested form may be a part): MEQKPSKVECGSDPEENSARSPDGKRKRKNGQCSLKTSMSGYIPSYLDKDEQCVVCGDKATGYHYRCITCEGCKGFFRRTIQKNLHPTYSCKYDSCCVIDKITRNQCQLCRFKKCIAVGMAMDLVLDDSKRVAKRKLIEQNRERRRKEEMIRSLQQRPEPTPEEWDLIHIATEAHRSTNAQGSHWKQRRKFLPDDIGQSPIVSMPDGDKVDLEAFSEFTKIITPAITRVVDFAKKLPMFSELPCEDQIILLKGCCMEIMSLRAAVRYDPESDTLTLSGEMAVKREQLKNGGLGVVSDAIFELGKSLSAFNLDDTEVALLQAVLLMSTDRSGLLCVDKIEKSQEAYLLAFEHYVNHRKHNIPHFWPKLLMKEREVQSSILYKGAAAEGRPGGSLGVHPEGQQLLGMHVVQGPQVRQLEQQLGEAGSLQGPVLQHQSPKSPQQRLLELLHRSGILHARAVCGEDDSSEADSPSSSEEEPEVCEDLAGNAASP
Chain of human Peroxisome Proliferator-activated Receptor alpha (PPARa), PPARA (gene 5465) (Q07869 whole entry, looked up, the tested form may be a part): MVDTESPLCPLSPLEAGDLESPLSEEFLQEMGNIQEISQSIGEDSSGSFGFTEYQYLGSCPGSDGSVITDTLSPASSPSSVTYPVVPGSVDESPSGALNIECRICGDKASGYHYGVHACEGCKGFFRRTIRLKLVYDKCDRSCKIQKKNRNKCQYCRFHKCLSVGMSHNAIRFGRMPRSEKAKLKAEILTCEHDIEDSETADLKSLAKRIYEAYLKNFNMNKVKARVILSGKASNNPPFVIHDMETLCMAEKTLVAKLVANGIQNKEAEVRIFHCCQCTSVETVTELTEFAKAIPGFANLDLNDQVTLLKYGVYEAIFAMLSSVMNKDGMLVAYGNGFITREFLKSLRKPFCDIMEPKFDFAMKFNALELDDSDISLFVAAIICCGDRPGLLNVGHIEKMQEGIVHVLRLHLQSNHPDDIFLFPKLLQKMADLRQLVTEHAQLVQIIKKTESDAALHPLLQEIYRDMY
Chain of human RAR-related Orphan Receptor beta (RORb), RORB (gene 6096) (Q92753 whole entry, looked up, the tested form may be a part): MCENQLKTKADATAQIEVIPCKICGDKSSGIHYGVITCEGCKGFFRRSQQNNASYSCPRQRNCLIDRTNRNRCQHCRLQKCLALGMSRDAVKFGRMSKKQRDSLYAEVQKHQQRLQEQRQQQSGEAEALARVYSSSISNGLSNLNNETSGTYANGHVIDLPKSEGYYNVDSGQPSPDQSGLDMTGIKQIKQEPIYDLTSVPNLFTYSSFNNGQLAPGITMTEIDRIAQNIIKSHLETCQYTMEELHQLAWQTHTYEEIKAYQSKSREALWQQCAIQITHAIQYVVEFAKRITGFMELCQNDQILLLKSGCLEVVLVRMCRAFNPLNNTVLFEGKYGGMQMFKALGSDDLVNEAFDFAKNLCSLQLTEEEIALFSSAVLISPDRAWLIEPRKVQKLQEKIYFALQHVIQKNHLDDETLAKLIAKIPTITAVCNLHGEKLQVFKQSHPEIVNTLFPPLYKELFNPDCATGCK
Chain of Nuclear receptor subfamily 1 group I member 2 (Homo sapiens) (O75469 whole entry, looked up, the tested form may be a part): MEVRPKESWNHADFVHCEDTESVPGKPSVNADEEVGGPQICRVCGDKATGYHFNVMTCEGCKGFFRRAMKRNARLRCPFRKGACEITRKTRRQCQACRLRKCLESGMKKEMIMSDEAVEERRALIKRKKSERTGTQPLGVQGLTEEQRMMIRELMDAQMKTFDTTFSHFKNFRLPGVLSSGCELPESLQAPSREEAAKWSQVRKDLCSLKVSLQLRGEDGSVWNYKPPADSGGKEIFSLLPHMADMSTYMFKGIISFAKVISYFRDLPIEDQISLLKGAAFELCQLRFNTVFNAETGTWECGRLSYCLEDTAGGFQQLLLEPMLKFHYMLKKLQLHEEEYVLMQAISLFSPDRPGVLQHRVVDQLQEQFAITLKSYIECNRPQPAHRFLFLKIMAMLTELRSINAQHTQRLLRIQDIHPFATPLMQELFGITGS
Chain of human Peroxisome Proliferator-activated Receptor delta (PPARd), PPARD (gene 5467) (Q03181 whole entry, looked up, the tested form may be a part): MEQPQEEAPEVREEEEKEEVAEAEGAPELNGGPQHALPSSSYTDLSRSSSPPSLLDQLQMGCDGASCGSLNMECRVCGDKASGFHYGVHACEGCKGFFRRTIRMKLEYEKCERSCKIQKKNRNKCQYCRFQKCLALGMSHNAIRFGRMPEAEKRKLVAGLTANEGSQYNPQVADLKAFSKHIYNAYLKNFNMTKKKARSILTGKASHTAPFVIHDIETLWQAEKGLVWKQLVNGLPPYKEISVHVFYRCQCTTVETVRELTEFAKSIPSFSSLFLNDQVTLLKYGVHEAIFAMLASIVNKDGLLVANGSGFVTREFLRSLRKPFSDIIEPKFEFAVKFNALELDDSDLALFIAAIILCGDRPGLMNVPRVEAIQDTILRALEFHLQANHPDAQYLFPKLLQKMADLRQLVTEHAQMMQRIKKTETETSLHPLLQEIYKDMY
Chain of E-selectin (Homo sapiens) (P16581 whole entry, looked up): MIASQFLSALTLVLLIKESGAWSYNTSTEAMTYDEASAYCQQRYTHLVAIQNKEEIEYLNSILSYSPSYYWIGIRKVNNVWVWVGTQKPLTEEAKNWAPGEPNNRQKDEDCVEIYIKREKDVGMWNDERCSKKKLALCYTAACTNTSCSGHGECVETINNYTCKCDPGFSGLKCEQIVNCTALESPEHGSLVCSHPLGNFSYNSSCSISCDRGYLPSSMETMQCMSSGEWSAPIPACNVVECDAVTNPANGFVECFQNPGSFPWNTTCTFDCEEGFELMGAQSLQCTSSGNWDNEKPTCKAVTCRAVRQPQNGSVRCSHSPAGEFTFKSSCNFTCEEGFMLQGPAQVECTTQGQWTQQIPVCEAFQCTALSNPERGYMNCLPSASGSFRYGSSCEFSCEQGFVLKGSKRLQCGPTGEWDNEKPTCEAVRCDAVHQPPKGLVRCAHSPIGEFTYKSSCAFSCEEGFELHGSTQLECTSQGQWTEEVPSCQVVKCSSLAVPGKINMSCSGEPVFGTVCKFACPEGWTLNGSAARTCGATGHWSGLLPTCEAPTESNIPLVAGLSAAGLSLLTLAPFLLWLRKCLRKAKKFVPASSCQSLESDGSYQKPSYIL
Chain of human Retinoic Acid Receptor gamma (RARg), RARG (gene 5916) (P13631 whole entry, looked up, the tested form may be a part): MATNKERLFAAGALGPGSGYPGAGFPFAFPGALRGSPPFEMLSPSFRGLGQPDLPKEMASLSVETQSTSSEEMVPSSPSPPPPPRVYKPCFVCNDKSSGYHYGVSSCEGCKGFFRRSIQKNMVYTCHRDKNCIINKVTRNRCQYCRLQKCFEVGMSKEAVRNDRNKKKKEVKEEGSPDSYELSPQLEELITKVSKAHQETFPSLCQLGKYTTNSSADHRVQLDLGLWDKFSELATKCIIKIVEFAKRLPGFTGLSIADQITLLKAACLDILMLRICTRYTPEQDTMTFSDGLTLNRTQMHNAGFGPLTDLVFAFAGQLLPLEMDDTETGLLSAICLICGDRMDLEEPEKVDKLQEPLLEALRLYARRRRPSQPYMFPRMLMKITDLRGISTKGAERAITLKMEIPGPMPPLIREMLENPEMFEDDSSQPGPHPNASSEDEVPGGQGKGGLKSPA

Turning to `CC1=CC(C)C(C=O)C(C)C1` (stereo not drawn) (tested in a mixture with another compound), the outcome in [1], in assay [2], in assay [3], in assay [4], in assay [5] and in assay [6] was inactive. Further, the outcome in [7], in [8], in assay [9], in [10], in assay [11] and in [12] was inactive. The outcome in assay [13] was inactive.
For `O=S1(=O)CC(Cl)(Cl)C(Cl)(Cl)C1`, the AC50 in [1] is 0.408 µM (active); in assay [3], 1.02 µM (active); in assay [4], 0.191 µM (active); in assay [10], 0.611 µM (active); in assay [11], 1.33 µM (active); in assay [12], 0.537 µM (active). Also, in assay [13], the AC50 is 0.327 µM (active). For the same molecule, the molecule was called inactive in assay [2], in assay [14], in assay [5], in [6], in assay [15] and in [8]. Also, the molecule was called inactive in [16] and in assay [9].
For `CCCO[Si](OCCC)(OCCC)OCCC`, the outcome in assay [1], in [14], in assay [3], in assay [4], in assay [5] and in assay [6] was inactive. Besides, the call in [15], in assay [8], in assay [16], in [10], in [11] and in assay [17] was inactive. For the same molecule, the outcome in [12] and in [13] was inactive.
For the molecule `CC(C)(C)c1cccc(O)c1`, the result in [1], in assay [2], in assay [14], in assay [3], in assay [18] and in assay [4] was inactive. The result in assay [5], in assay [19], in assay [8], in [10], in assay [11] and in assay [12] was inactive. Further, the result in [13] was inactive. Moreover, the AC50 in assay [6] is 27.2 µM (active); in assay [16] it was 66.4 µM (active).
For the molecule `CCCCOCCOCCO`, the result in assay [1], in [3], in assay [20], in assay [18], in assay [4] and in assay [19] was inactive. Besides, the molecule was called inactive in assay [7], in assay [9], in assay [10], in assay [11], in assay [12] and in [13].
For the molecule `CCOC(=O)C=Cc1ccccc1`, the outcome in assay [1], in [2], in assay [3], in assay [4], in assay [19] and in assay [7] was inactive. In addition, the result in [16], in [10], in assay [11], in assay [12] and in assay [13] was inactive. Also, the AC50 was 25.4 µM (active) in [5] and 30.8 µM (active) in assay [6].
Turning to `CCCCCCCCCC(=O)OCC`, the AC50 is 34.3 µM (active) in [1]; 64.9 µM (active) in [2]; 35.1 µM (active) in assay [3]; 20 µM (active) in assay [4]; 84.8 µM (active) in assay [5]; 100 µM (active) in assay [16]. Also, the AC50 is 15.2 µM (active) in assay [10]; 20 µM (active) in [11]; 32 µM (active) in assay [17]; 29.7 µM (active) in assay [12]; 14.4 µM (active) in assay [13]. In addition, the outcome in [14], in assay [6], in assay [19], in assay [15] and in assay [8] was inactive.
